Bioassay records: PubChem BioAssay, National Center for Advancing Translational Sciences (NCATS)
BAZ2B block: qHTS Assay for Inhibitors of BAZ2B; Bromodomain adjacent to zinc finger domain protein 2B (Homo sapiens), Q9UIF8; AlphaScreen BAZ2B-H3K14Ac peptide displacement; Potency, µM (highest dose often 114 µM), for the others: at the top dose activity change, negative = inhibition, most hits filed as inhibitors; actives 4.4% (n = 360,000); AID 504333, 2011; further: on the % scale 0 is the no-effect control and ±100 the full control effect; nearly all actives have a fitted effect of over 60% in size
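Compounds, titrated to a top concentration of 110 uM, were incubated 30 min at room temperature with preformed BAZ2B/acetyl-K14 H3 peptide complex (50 nM each). Proximity signal was measured by AlphaScreen after 20 min with beads.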
G9a block: qHTS Assay for Inhibitors of Histone Lysine Methyltransferase G9a | Histone-lysine N-methyltransferase EHMT2 (Homo sapiens), Q96KQ7 | actives 8.8% (n = 350,000) | AID 504332, 2011 | G9a H3K9 monomethylation, AlphaScreen, 2 h | Potency, µM (doses to about 102 µM), for inactives: at the top dose activity, negative = inhibition, actives largely listed as inhibitors; further: on the % scale 0 is the no-effect control and ±100 the full control effect; nearly all actives have a fitted effect of over 75% in size
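Signal arises when biotinylated H3K9 peptide, once monomethylated, bridges streptavidin donor and antibody-captured acceptor beads. Enzyme at 20 nM was preincubated 15 min with test compounds; peptide 500 nM and SAM 20 uM then reacted for 2 h.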
PLK1 PBD block: qHTS for Inhibitors of PLK1-PDB (polo-like kinase 1 - polo-box domain): Primary Screen; Plk1 PBD binding of FITC phosphopeptide, fluorescence polarization; Serine/threonine-protein kinase PLK1 (Homo sapiens), P53350; Potency, µM, without a hit: max response, negative = inhibition, actives largely listed as inhibitors; actives 2.8% (n = 360,000); further: series mostly up to about 57 µM; on the % scale 0 is the no-effect control and ±100 the full control effect; nearly all actives have a fitted effect of over 65% in size
JMJD2A Tudor inh: qHTS Assay for Inhibitors of JMJD2A-Tudor Domain; Lysine-specific demethylase 4A (Homo sapiens), O75164; AlphaScreen JMJD2A-Tudor / H3K4me3 peptide binding; Potency, µM (series often up to 114 µM), without a hit: top-dose activity change, negative = inhibition, most hits filed as inhibitors; actives 4.4% (n = 390,000); AID 504339, 2011; further: on the % scale 0 is the no-effect control and ±100 the full control effect; nearly all actives have a fitted effect of over 50% in size
HP1b binding inh: HTS for Inhibitors of HP1-beta Chromodomain Interactions with Methylated Histone Tails | AlphaScreen HP1-beta / biotin-H3K9me3 peptide binding | Potency, µM (highest dose often 114 µM), for inactives: at the highest dose activity change, negative = inhibition, actives largely listed as inhibitors | actives 0.56% (n = 390,000); further: nearly all actives have a fitted effect of over 70% in size
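Compound inhibition of the preformed complex between 50 nM HP1-beta and 50 nM biotinylated H3K9me3 peptide was read by AlphaScreen. Buffer was PBS pH 7.4 with 0.01% Tween-20. Incubations ran 30 min at room temperature, with 10 ug/mL donor/acceptor beads.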
Sfp PPTase inh: qHTS Assay for Inhibitors of Bacillus subtilis Sfp phosphopantetheinyl transferase (PPTase) | 4'-phosphopantetheinyl transferase ffp (Bacillus subtilis), Q9F4F7 | actives 3.5% (n = 310,000) | AID 1490, 2009 | Biochemical Sfp PPTase activity, qHTS | Potency, µM, for inactives: largest response in the series, negative = inhibition, usual class: inhibitors;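 further: the enzyme is Sfp with the accession as filed and its product quenches rhodamine fluorescence; 0% = enzyme reaction without inhibitor and -100% = no enzyme wells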
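Compounds were incubated with enzyme (final 15 nM) for 15 min at room temperature before substrate addition started the reaction. Fluorescence at 525 nm excitation, 598 nm emission was recorded immediately and after 30 minutes.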
* marks the source's active call; other numbers are inactive results; u = inconclusive; x = no result shown; [ ] = dose if it differs, or a comment. Most compounds without a hit are left out; they make up all but 12% or so of the library. The call rests on the fitted dose curve; in most records, active means well fitted curve in the direction sought with a large enough effect; inconclusive means small, poorly fitted or top-dose-only effect, or another doubt; inactive means no such curve, though single readings can be large; an effect the other way counts as inactive or inconclusive. Potency means the concentration at half of the fitted maximal effect.

SMILES	BAZ2B block	G9a block	PLK1 PBD block	JMJD2A Tudor inh	HP1b binding inh	Sfp PPTase inh
Cc1cc(NS(=O)(=O)c2ccc(NC(=S)NC(=O)c3ccc(Br)cc3)cc2)no1	-32%	u	-29%	-32%	-14%	u
Cc1cc(S(=O)(=O)NC2CCCCC2)ccc1-n1cnnn1	-12%	x	2%	8%	18%	2%
O=C(c1ccco1)[C@@H]1[C@@H]2C(=O)N(c3ccc(F)cc3)C(=O)[C@@H]2C2c3ccccc3C=CN21 (stereo not given in full)	u	3.2µM*	x	x	x	-29%
COc1ccccc1NC(=O)CSc1nnc(C)s1	1%	0%	-11%	-9%	27%	18%
CN(CC(=O)Nc1ccc(Cl)cc1)S(=O)(=O)c1cccc2cccnc12	9%	45µM*	-10%	-14%	54%	12%
CC(C)C[C@@H](CC(=O)N[C@H](CC(=O)N[C@@H]1CCNC[C@H]1C(=O)N[C@H](CC(=O)N[C@@H](CCC(=O)O)CC(=O)O)Cc1ccccc1)C(C)C)NC(=O)[C@@H]1CCCC[C@H]1N	x	x	x	x	x	-13%
Cn1c(=O)c2c(-c3cccc(F)c3)c3c(nc2n(C)c1=O)-c1ccccc1C3O (stereo not given)	-4%	-27%[12.7 µM]	x	x	x	10%
Cc1ccc(NC(=O)Cn2c(=O)oc3cc(S(=O)(=O)N4CCCCC4)ccc32)c(Cl)c1	7%	6%[59 µM]	x	-5%	39%	x
O=C(N/N=C/c1cc(Br)cc(Br)c1O)c1cccc(S(=O)(=O)N2CCOCC2)c1	-1%	45%[59 µM]	49%	89µM*	0%	14%
CN(C)C(=S)Nc1ccc2ccccc2c1	-28%	-38%[59 µM]	-10%	-10%	7%	-7%
O=c1c(C(c2ccc(F)cc2)c2c(O)nc3n(c2=O)CCS3)c(O)nc2n1CCS2	-3%	25%[12.7 µM]	19µM*	2%	20%	-22%
C=CCN1C(=O)CSc2ccc(C(=O)NCc3ccc(F)cc3)cc21	-18%	0%	0%	-2%	48%	-1%
CCOc1cc(N2CCOCC2)c(OCC)cc1NC(=O)c1c(-c2ccccc2Cl)noc1C	40µM*	35µM*	12%	45µM*	u	0%
Cc1sc2c(c1C)c(=O)n(-c1ccc(Cl)cc1)c(=O)n2Cc1c(F)cccc1Cl	3%	-6%[59 µM]	x	-17%	5%	x
COC(=O)c1ccc(N2CCOCC2)c(NC(=O)c2cccnc2)c1	1%	74%	3%	1%	13%	20%
O=C1c2cccc3cccc(c23)C(=O)N1c1nccs1	5%	u	-1%	3%	37%	-2%
CC(C)CC(=O)Nc1ccc(C(=O)CN2CCC(C)CC2)cc1	7%	10µM*	-15%	-2%[57.1 µM]	31%	u
CCCc1nc2sc3ccccc3c(=O)c2c(=O)n1Cc1ccc(OC)cc1	-23%	x	6%	-5%	14%	u
CCOC(=O)c1c(C)nn(-c2ccc(NC(=O)c3cccs3)cc2)c1C	-3%	-11%[12.7 µM]	-1%	-13%	40%	-4%
Cc1nc(SC2CC(=O)N(c3ccccc3)C2=O)n[nH]1 (stereo not given)	u	x	30µM*	u	u	16µM*
COc1ccc(Cl)cc1NC(=O)c1c(NCc2ccc(C)o2)sc2c1CCCCC2	-26%	u	x	u	-19%	x
COc1ccc2c(c1)C(=O)[C@@H](OC(=O)NCCc1ccc(OC)c(OC)c1)[C@H](c1ccc(OC)c(Br)c1)O2	x	x	x	x	x	-3%
CC(=O)Nc1ccc(S(=O)(=O)NCCC(=O)OC(C)C(=O)NC2(C#N)CCCCC2)cc1 (stereo not given)	7%	-13%[2.33 µM]	-11%	-10%	30%	x
N#C/C(=C/c1ccc(C(=O)O)cc1)C(=O)NCc1ccccc1	-4%	u	-1%	-12%	17%	18µM*
CC(C)(C)c1ccc(C(=O)NCC(=O)OC(C(=O)Nc2cc(C(F)(F)F)ccc2Cl)c2ccccc2)cc1 (stereo not given)	x	x	x	-21%	x	x
SMILES	BAZ2B block	G9a block	PLK1 PBD block	JMJD2A Tudor inh	HP1b binding inh	Sfp PPTase inh
COCCSc1ccccc1C(=O)Nc1cc([N+](=O)[O-])ccc1OC	-17%	40µM*	-12%	-14%	18%	17%
Cc1ccc(Cn2ccc(NC(=O)c3noc4c3CCc3ccccc3-4)n2)cc1	-7%	30%[59 µM]	-6%	-2%	16%	16µM*
COCCn1c(SCc2ccc(F)cc2)nc2c1c(=O)[nH]c(=O)n2C	3%	x	11µM*	-7%	u	45µM*
O=C(Oc1cccc(C(=S)N2CCOCC2)c1)c1ccc([N+](=O)[O-])cc1[N+](=O)[O-]	u	25µM*	u	-35%	u	u
CC(c1ccco1)N(C(=O)c1ccccc1NS(=O)(=O)c1ccc(Cl)cc1)c1ccccn1 (stereo not given)	-34%	u	-17%	-34%	-2%	24%
COc1cc([N+](=O)[O-])ccc1NC(=O)/C=C\C(=O)O	-33%	-45%	-12%	-14%	18%	23%
COc1ccc2[nH]c(=O)c(CN(CCc3ccccc3)Cc3nnnn3CC3CCCO3)cc2c1 (stereo not given)	-17%	8.9µM*	-15%	-20%	13%	50µM*
O=C(NC1CCCC1)c1ccc2nc[nH]c2c1	0%	1%[12.7 µM]	-2%	19%	49%	7%
CCN(C(=O)c1ccc(S(=O)(=O)N2CCCC2)cc1)C1CCS(=O)(=O)C1 (stereo not given)	-6%	-9%[2.33 µM]	-1%	-12%	5%	x
C#CCSc1nnc(-c2ccc([N+](=O)[O-])cc2)o1	-31%	50µM*	-10%	-23%	7%	8%
CC(C)c1ccc(C(=O)Nc2ccc(N3CCOCC3)cc2)cc1	-10%	50µM*	-6%	-13%	23%	12%
CCOC(=O)c1sc(-c2ccc(C)cc2)c(C#N)c1C	12%	40µM*	24µM*	3%	-10%	u
CCN(CC(=O)Nc1ccccc1C(F)(F)F)C(=O)c1ccc(-n2nc(C)c(CCC(=O)OC)c2C)cc1	x	x	4%	5%	35%	x
CC(C)(C)OC(=O)CNC(=O)c1nc[nH]c1C(=O)N1CCNCC1	79µM*	22%[2.33 µM]	0%	u	35%	x
CC1(C)CC(=O)C(Sc2ccccc2[N+](=O)[O-])=C(O)C1	u	50µM*	11µM*	-23%	26%	u
CCOC(=O)c1ccc(N2C(=O)c3n[nH]c(-c4ccco4)c3C2c2ccc([N+](=O)[O-])cc2)cc1 (stereo not given)	40µM*	u	5%	u	-25%	-15%
